Where “and” joins values, the source holds several entries; their conditions need not be identical. Equal values may be shown once. Compounds without any hit were thinned out: in the full panel of roughly 83,000, 20% have a hit.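 48-hour exposure, single concentration, 96-well plates; percent growth endpoint where 0 means no net growth. Active: below 10.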 Calls of active or inactive are those of the source.

The experiment has as its system MDA-MB-468 breast. Kind of experiment: NCI-60 one-dose screen, 48 h (100 = growth as untreated, 0 = no growth, -100 = all killed). The following applies: 10 µM unless noted.
For `O=C(CN1CCN(c2cc(=O)[nH]c3ccc(F)cc23)CC1)N(c1ccccc1)c1ccccc1`, the growth is 98.6% (inactive). The result for `COc1ccc2c(c1OC)C(=O)O[C@@H]2[C@H]1c2c(c(C#CC#Cc3ccc(F)c(F)c3)c3c(c2OC)OCO3)CCN1C` reads 72.4% (inactive); that for `O=Cc1nc2ccccc2[nH]1`, 108% (inactive); that for `CCN(CC)CCOc1ccc(NC(=O)C(C(C)C)N2C(=O)/C(=C/c3ccc(Br)cc3)SC2=S)cc1` (stereo not given), 63.2% (inactive).

With `CCOC(=O)C1CSC(C)(C(=O)OCC)N1` (stereo not given), the growth is 105% (inactive).

`CCCOC(=O)C(O)c1ccccc1` (stereo not given): the growth is 102% (inactive). With `O=C(CCc1nnc2sc(-c3cc(O)c(O)c(O)c3)nn12)c1nc2ccccc2[nH]1`, the growth is 86.8% (inactive). The result for `CN(C)C(CNc1oc(-c2cccc3ccccc23)nc1C#N)c1ccco1` (stereo not given) reads 97% (inactive); that for `CN(C)Cc1ccc(O)c(C(=O)O)c1`, 106% (inactive); that for `Cc1c(C)c(C)c([N+](=O)[O-])c([N+](=O)[O-])c1C`, 82.1% (inactive). To `Cc1ccc(Cc2cnc(NC(=O)c3ccc4noc(-c5ccccc5)c4c3)s2)cc1` belongs 91% (inactive); to `Brc1ccc(Nc2nc(Nc3cnc4ccccc4c3)c3[nH]cnc3n2)cc1`, 65.5% (inactive). As for `Cc1nc(Nc2ccc(N)cc2)c2ccccc2n1`, the growth is 86.9% (inactive).

Consider `COc1ccccc1C(=O)Nc1cccc(-c2cc(=O)c3c(OC)c(OC)c(OC)cc3o2)c1`, for which the growth is 39.2% (inactive). To `CCN(CC)CCCC(C)Nc1ccnc2cc(Oc3ccccc3)ccc12` (stereo not given) belongs 31.5% (inactive) and 70.2% (inactive). To `Cc1cc2nc(CC(=O)c3ccncc3)c(=O)[nH]c2cc1C` belongs 102% (inactive). As to `Cc1ccc(NC(=O)c2sc3nc4c(cc3c2N)C(=O)CCC4)cc1C`, the growth was 50.7% (inactive). To `NC(N)=N/N=C/c1ccccc1` belongs 94.2% (inactive); to `CCOc1ccc(NC(=O)c2ccccc2-c2ccccc2C(=O)O)cc1`, 101% (inactive); to `COc1cc2c(c(OC)c1OC)-c1ccc(OC)c(=O)cc1[C@@H](NC(C)=O)CC2`, -8.64% (active) and -2.19% (active).

`Cc1cc(N2CCSCC2)nc(NC2CCCC(Nc3ccnc4cc(Cl)ccc34)C2)n1` (stereo not given): the growth is -43.7% (active). The result for `CCN(CC)c1ccc(-c2cc(-c3cc(OC)c(OC)c(OC)c3)nc(N3CCOCC3)c2C#N)cc1` reads 32.9% (inactive); that for `COc1cc(Nc2c3ccc(Cl)cc3nc3ccc(OC)cc23)c2ncccc2c1`, 36.3% (inactive); that for `COc1ccc(/C=C/C(=O)c2c(O)c(C)c(O)c3c2OC2=CC(O)=C(C(C)=O)C(=O)[C@]23C)cc1`, -40.1% (active). To `COc1ccc(Cn2cc3c(c2-c2ccccc2)CCc2cnoc2-3)cc1N` belongs 10.4% (inactive); to `COc1ccc(-n2c(N)c(-c3nc4ccccc4[nH]3)cc(C#N)c2=O)cc1`, 93.1% (inactive). As to `CC(=O)Nc1ccc(Cl)cc1Cl`, the growth is 90.1% (inactive).

For the compound `CCc1c(CC(=O)O)c2cc(C)ccc2n1Cc1ccc(Cl)cc1`, the growth was 95.3% (inactive) and 94.5% (inactive). As to `Cc1ccc(=O)n(-c2ccc(Br)cc2F)c1`, the growth is 102% (inactive). For the compound `Cc1cc(C)c2nc(Nc3nc(C)c(C)c(=O)[nH]3)nc(C)c2c1`, the growth is -35.8% (active).

As to `Cn1c(=O)c2c(ncn2CC[N+](C)(C)C)n(C)c1=O`, the growth was 101% (inactive). The result for `C/C(=C(/c1ccccc1)c1ccc(N2C(=O)c3cccc4c(N5CCN(C)CC5)ccc(c34)C2=O)cc1)c1ccccc1` reads 42.5% (inactive); that for `COc1cccc(/C=N/NC(=O)c2ccccc2N2CCCC2)c1O`, 0.775% (active); that for `COc1ccc(-n2c(SCc3nnc(NC(=O)c4ccc(Br)cc4)s3)nc3cc(OC)c(OC)cc3c2=O)cc1`, 93.6% (inactive). The result for `CCNCc1ccccc1` reads 98.6% (inactive).

As to `CC1(C)CN(c2cnc(C(=O)Nc3cc(F)cc4cccnc34)cn2)CCN1`, the growth was 17.8% (inactive). The result for `CCCCNC(=O)NS(=O)(=O)c1ccc(N2N=C(c3cc(C)ccc3C)CC2c2cc(OC)c(OC)c(OC)c2)cc1` (stereo not given) reads 24.4% (inactive). To `COCCNc1ccc2c3c(cccc13)C(=O)N(CCN(C)C)C2=O` belongs 45.2% (inactive); to `CCCC(=O)OCC1OC(n2cnc3c(=S)nc[nH]c32)C(OC(=O)CCC)C1OC(=O)CCC` (stereo not given), 70.8% (inactive). The result for `COc1cccc(NC(=O)c2c(-c3ccccc3)c(-c3ccccc3)n[nH]c2=O)c1` reads 92.4% (inactive).
